According to PubChem BioAssay (Tox21):
Results filed as inconclusive are left out. Activity calls are given as the source filed them. Unless noted, the call rests on the fitted dose curve.

Assays:
[1] = qHTS assay to identify small molecule antagonists of the estrogen receptor beta (ER-beta) signaling pathway - cell viability counter screen (AID 1259382; active means well fitted curve in the direction sought with a large enough effect in the repeat runs; an effect the other way counts as inactive or inconclusive;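 further: HEK293T cells carrying ER-beta-UAS-bla reporter stimulated with estradiol; series mostly up to about 92 µM; nearly all actives have a fitted effect of over 55% in size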)
In short: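 ER-beta-UAS-bla HEK293T cells in 2% charcoal-stripped FBS medium, treated with compound plus 1 nM 17-beta-estradiol for 16 h at 37C. Viability read by CellTiter-Glo luminescence after 30 min at room temperature in the same wells.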

[2] = molecular target: Estrogen receptor (Homo sapiens) (UniProt P03372); experiment: qHTS assay to identify small molecule agonists of the estrogen receptor alpha (ER-alpha) signaling pathway in the presence of an antagonist (AID 1259383); further: top concentration of the series differs between compounds; nearly all actives have a fitted effect of over 15% in size
In short: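 VM7Luc4E2 cells express endogenous full-length ER-alpha with an ERE-luciferase reporter and were hormone-deprived for 5 days. Compounds at 15 concentrations were added with 10.0nM ICI-182,780 for 22hr at 37C. Luminescence was read with ONE-Glo.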

[3] = qHTS assay to identify small molecule agonists or antagonists of the thyroid stimulating hormone receptor (TSHR) signaling pathway - wild type cell line counter screen (AID 1259384)
In short: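 Counter screen in untransfected Hek293: compounds (15-point titration, triplicate) plus phosphodiesterase inhibitor Ro20-1724 added after 18 h plating; 30 min RT. Intracellular cAMP via competitive d2/cryptate immunoassay, 1 h incubation.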

[4] = qHTS assay to identify small molecule agonists of the estrogen receptor alpha (ER-alpha) signaling pathway in the presence of an antagonist - cell viability counter screen (AID 1259386; active means well fitted curve in the direction sought with a large enough effect in the repeat runs; an effect the other way counts as inactive or inconclusive;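 further: series mostly up to about 92 µM; cells exposed to compounds for 22 h at 37 °C before the viability read; nearly all actives have a fitted effect of over 30% in size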)
In short: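 Cell viability in VM7Luc4E2 cells (endogenous full-length ER-alpha) measured by CellTiter-Fluor fluorescence in the same wells as the luciferase screen. Cells pre-cultured 5 days in charcoal-stripped serum, then treated 22 h with compounds at 15 concentrations plus 10.0nM ICI-182,780.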

[5] = molecular target: Progesterone receptor (Homo sapiens) (UniProt P06401); experiment: qHTS assay to identify small molecule agonists of the progesterone receptor (PR) signaling pathway (AID 1346784); further: nearly all actives have a fitted effect of over 30% in size
In short: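 Fluorescence from LiveBLAzer B/G FRET substrate cleavage (2 hr, RT) reported PR activation in PR-UAS-bla HEK 293T cells treated 16 hr at 37C/5% CO2 with compounds; medium contained 2% charcoal-stripped FBS.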

[6] = molecular target: Progesterone receptor (Homo sapiens) (UniProt P06401); experiment: qHTS assay to identify small molecule antagonists of the progesterone receptor (PR) signaling pathway (AID 1346795; active means well fitted inhibition curve with a large enough effect in the signal ratio in the repeat runs, not every such curve was filed as active; the % refers to the signal ratio)
In short: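 Fluorescence intensity measured 2 hr after adding beta-lactamase FRET substrate to PR-UAS-bla HEK293T cells that had been co-treated 16 hr with compound and 1 nM R5020 (final concentration) in 2% charcoal-stripped FBS.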

[7] = qHTS assay to identify small molecule antagonists of the progesterone receptor (PR) signaling pathway - cell viability counter screen (AID 1346798; active means well fitted curve in the direction sought with a large enough effect in the repeat runs; an effect the other way counts as inactive or inconclusive; further: series mostly up to about 92 µM; nearly all actives have a fitted effect of over 50% in size)
In short: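 CellTiter-Glo luminescence; PR-UAS-bla HEK293T, 3,000 cells/well; compound + R5020, 16 hr, 37C/5% CO2; 30 min RT before read.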

[8] = qHTS assay to identify small molecule agonists of the progesterone receptor (PR) signaling pathway - cell viability counter screen (AID 1346799); further: nearly all actives have a fitted effect of over 45% in size
In short: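 In parallel with the beta-lactamase readout, cytotoxicity toward PR-UAS-bla HEK293T cells was measured by CellTiter-Glo luminescence following 16 hr compound incubation in 2% charcoal-stripped FBS medium.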

[9] = qHTS assay to identify small molecule antagonists of the TGF-beta/Smad signaling pathway - cell viability counter screen (AID 1346824; active means well fitted curve in the direction sought with a large enough effect in the repeat runs; an effect the other way counts as inactive or inconclusive; further: nearly all actives have a fitted effect of over 50% in size)
In short: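 Cytotoxicity counter-screen run in the same wells as the beta-lactamase Smad reporter read: CellTiter-Glo luminescence after 30 min at room temperature. HEK 293T SBE-bla cells had 5 hr compound exposure at 37 C with TGF-beta1 (0.25 ng/mL stock).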

[10] = molecular target: Thyrotropin receptor (Homo sapiens) (UniProt P16473); experiment: qHTS assay to identify small molecule antagonists of the thyroid stimulating hormone receptor (TSHR) signaling pathway (AID 1259385); further: nearly all actives have a fitted effect of over 20% in size
In short: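 Antagonist mode: compound-treated TSHR-expressing HEK293 cells were stimulated with 1.5 ng/mL TSH (final) in presence of Ro20-1724 for 30 min at RT. HTRF cAMP detection after 1 h; each compound tested at 15 concentrations, triplicate.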

Measured: Potency

Estrogen receptor (Homo sapiens), sequence (P03372 whole entry, looked up): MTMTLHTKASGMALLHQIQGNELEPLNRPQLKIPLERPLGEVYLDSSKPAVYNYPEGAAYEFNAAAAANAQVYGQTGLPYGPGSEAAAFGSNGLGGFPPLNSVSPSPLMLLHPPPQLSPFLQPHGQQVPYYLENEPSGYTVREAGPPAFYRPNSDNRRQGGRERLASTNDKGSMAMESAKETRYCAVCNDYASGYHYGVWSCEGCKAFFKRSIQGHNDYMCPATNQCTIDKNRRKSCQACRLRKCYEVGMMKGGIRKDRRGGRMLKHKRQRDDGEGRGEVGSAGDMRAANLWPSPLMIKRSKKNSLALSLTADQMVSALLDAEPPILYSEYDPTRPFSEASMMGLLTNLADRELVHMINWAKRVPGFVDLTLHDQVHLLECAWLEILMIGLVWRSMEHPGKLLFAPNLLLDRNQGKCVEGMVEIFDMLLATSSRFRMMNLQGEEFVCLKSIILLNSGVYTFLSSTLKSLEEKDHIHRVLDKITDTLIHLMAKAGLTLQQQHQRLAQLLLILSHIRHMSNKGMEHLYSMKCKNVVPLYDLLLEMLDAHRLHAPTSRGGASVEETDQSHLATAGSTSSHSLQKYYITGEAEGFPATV
Progesterone receptor (Homo sapiens), sequence (P06401 whole entry, looked up): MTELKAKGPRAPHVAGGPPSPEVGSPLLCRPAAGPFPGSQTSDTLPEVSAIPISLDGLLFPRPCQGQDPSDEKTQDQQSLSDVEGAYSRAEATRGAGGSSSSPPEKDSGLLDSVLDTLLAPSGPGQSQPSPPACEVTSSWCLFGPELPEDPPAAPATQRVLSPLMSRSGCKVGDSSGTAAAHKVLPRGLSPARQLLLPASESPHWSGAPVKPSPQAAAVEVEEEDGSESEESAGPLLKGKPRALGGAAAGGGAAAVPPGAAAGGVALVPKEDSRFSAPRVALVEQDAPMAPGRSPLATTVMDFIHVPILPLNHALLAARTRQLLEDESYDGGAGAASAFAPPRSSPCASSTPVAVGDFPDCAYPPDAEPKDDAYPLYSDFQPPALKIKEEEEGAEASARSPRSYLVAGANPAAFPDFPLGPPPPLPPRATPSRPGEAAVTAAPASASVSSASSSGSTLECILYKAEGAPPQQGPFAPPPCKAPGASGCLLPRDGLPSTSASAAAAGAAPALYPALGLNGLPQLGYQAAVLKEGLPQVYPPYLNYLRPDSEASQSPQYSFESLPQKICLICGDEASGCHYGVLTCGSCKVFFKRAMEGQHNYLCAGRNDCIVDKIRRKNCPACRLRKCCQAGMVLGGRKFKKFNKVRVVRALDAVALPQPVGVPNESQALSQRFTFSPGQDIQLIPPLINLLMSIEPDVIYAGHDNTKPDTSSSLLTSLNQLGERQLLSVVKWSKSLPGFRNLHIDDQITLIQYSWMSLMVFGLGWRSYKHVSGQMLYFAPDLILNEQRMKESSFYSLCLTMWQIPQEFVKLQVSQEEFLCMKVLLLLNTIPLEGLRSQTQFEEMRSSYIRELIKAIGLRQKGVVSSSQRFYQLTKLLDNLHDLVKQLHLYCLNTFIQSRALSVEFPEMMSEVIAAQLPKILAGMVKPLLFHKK
Thyrotropin receptor (Homo sapiens), sequence (P16473 whole entry, looked up): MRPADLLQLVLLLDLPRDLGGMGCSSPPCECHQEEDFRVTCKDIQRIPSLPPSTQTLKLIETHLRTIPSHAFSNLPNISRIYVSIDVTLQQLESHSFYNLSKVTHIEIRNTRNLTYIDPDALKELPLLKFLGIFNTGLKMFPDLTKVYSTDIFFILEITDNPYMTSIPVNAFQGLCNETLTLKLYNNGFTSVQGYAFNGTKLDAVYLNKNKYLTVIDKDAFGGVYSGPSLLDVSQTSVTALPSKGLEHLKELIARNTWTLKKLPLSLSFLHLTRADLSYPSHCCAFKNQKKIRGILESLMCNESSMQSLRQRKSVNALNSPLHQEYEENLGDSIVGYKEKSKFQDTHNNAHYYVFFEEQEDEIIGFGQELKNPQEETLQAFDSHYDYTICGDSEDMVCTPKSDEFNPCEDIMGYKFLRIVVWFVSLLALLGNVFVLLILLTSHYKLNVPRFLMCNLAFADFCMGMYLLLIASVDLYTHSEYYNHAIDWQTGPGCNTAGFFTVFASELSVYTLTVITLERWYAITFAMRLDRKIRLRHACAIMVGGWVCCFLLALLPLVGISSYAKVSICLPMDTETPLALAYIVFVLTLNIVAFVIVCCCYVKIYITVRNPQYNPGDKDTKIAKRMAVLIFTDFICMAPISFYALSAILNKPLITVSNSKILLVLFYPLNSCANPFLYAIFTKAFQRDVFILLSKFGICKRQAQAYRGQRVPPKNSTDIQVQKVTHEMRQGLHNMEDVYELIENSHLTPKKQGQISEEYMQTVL

CCCCCCCCCCCCOC(C)=O
not listed: [10]
inactive: all other assays above

COCC(=O)Nc1c(I)c(C(=O)NCC(O)CO)c(I)c(C(=O)N(C)CC(O)CO)c1I (configuration not stated)
not listed: [9] | [10]
inactive: all other assays above

CCN(CCC#N)c1ccccc1
inactive: [1] | [2] | [3] | [4] | [5] | [9]

FC(F)(F)/C(=N\OCC1OCCO1)c1ccc(Cl)cc1
not listed: [10]
inactive: all other assays above

Nc1ccc(S(=O)(=O)Nc2ccccn2)cc1
not listed: [4]
inactive: all other assays above

CCN1CN(CC)CN(CC)C1
not listed: [4] | [7] | [9]
inactive: all other assays above

Cc1nc2n(c(=O)c1CCN1CCC(C(=O)c3ccc(F)cc3)CC1)CCS2
not listed: [4] | [7] | [9]
inactive: all other assays above

CC(=O)/C=C/c1ccco1
not listed: [4] | [9] | [10]
inactive: all other assays above

CCCCC(=O)N(C)C
not listed: [4] | [6] | [7]
inactive: all other assays above

CCOC(=O)CC#N
not listed: [10]
inactive: all other assays above

F[Si-2](F)(F)(F)(F)F
not listed: [8] | [10]
inactive: all other assays above

C=CCOC(=O)c1ccc(C(=O)OCC=C)c(C(=O)OCC=C)c1
inactive: [1] | [2] | [3] | [4] | [5] | [7]

NC(=O)NNC(N)=O
not listed: [4]
inactive: all other assays above

O=C(O)CCNC(=O)c1ccccc1
inactive: [1] | [2] | [3] | [5] | [6] | [7]

NC(=O)NC(=O)Cc1ccccc1
not listed: [4] | [8] | [10]
inactive: all other assays above

Cc1nc([N+](=O)[O-])cn1-c1ccc([N+](=O)[O-])cc1
not listed: [9] | [10]
inactive: all other assays above

CCCCCCCCCCCCCCCCCCN(C)C
not listed: [4] | [8]
inactive: all other assays above

CC(C)(CO)[C@@H](O)C(=O)NCCCO
not listed: [8] | [10]
inactive: all other assays above

CCCCCCCCCCCCCC(=O)OC
not listed: [4]
inactive: all other assays above

N#CCCOCCOCCC#N
not listed: [10]
inactive: all other assays above

C=CCOc1c(Br)cc(Br)cc1Br
not listed: [6] | [10]
inactive: all other assays above

CO[Si](CCCCl)(OC)OC
inactive: [1] | [2] | [4] | [5] | [6] | [7]

CCCCCC1Nc2cc(C(F)(F)F)c(S(N)(=O)=O)cc2S(=O)(=O)N1 (configuration not stated)
not listed: [8] | [10]
inactive: all other assays above

CCOC(=O)CCCCCCCCC(=O)OCC
not listed: [10]
inactive: all other assays above

Cc1ccccc1C(=O)N1CC/C(=N\OS(=O)(=O)O)c2ccc(Cl)cc21
not listed: [8] | [10]
inactive: all other assays above

Nc1cc(Cl)cc(S(=O)(=O)O)c1O
not listed: [4] | [8] | [10]
inactive: all other assays above

O=CN1CCOCC1
not listed: [8] | [10]
inactive: all other assays above

NCCc1ccn[nH]1
not listed: [10]
inactive: all other assays above

Cc1oc(=O)oc1CN1CCN(c2cc3c(cc2F)c(=O)c(C(=O)O)c2n3C(C)S2)CC1 (configuration not stated)
not listed: [10]
inactive: all other assays above

COC(=O)CCC(=O)O
not listed: [10]
inactive: all other assays above
